Assay [1] can be described thus: ATG_GLI_CIS: Attagene CIS-FACTORIAL HepG2 Assay for human Zinc Finger Protein GLI1 (AID 2282945). The following applies: HepG2, Attagene cis-factorial reporter mRNA, GLI element; actives raise or lower the signal. Put shortly: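 HepG2 cells transiently transfected with cis-promoter multiplexed reporter units report endogenous transcription factor activity. After 24 h chemical exposure, reporter mRNA was quantified by RT-PCR, 6-FAM labelling, HpaI digestion and capillary electrophoresis, with bidirectional fitting against DMSO.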

The target in assay [2] is Bile acid receptor (Homo sapiens) (UniProt Q96RI1). Kind of assay: ATG_IR1_CIS: Attagene CIS-FACTORIAL HepG2 Assay for human Nuclear Receptor Subfamily 1 Group H Member 4 (NR1H4), IR1 submotif (AID 2282946). The conditions noted are these: IR1 reporter transcription, actives raise or lower the signal. Put shortly: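 Transient MRTU transfection, HepG2; 24 h dosing; RNA → RT-PCR → 6-FAM primer extension → HpaI digest → capillary electrophoresis fluorescence. Gain/loss of signal fitted relative to DMSO.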
Chain of Bile acid receptor (Homo sapiens) (Q96RI1 whole entry, looked up): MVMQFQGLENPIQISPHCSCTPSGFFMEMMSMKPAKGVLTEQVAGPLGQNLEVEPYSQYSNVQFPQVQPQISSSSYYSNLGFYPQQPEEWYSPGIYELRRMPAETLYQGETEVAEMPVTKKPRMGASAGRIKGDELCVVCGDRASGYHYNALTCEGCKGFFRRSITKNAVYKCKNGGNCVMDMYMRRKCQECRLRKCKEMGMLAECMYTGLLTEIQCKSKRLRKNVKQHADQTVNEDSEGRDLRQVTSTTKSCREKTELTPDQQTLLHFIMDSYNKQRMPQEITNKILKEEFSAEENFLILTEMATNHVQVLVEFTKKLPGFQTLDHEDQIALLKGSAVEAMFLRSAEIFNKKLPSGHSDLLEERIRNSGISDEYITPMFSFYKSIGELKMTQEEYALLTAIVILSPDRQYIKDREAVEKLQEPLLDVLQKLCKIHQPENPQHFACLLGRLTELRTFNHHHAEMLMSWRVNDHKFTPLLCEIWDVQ

Assay [3] is described as follows: ATG_ISRE_CIS: Attagene CIS-FACTORIAL HepG2 Assay for human Interferon Regulatory Factor 1 (IRF1) binding to an Interferon-Stimulated Response Element (ISRE) (AID 2282948). The following applies: HepG2 ISRE cis-reporter (Attagene), mRNA transcription readout; actives raise or lower the signal. An outline of the steps:
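Cell-based cis-reporter assay; HepG2; 24 h exposure; reporter mRNA by RT-PCR plus capillary electrophoresis fluorescence; activity in either direction scored relative to DMSO.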

A short description of assay [4]: ATG_M_32_CIS: Attagene CIS-FACTORIAL HepG2 Assay for M32 Transcription Factor (Internal Marker) (AID 2282949).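 Note: background control marker of the multiplexed CIS panel rather than a real target.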 The following applies: HepG2 Attagene cis-factorial M32 reporter, mRNA; actives raise or lower the signal. Put shortly: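 Following 24 h chemical exposure of HepG2 cells transiently expressing cis-promoter reporter constructs, reporter transcript levels were determined by RT-PCR with fluorescent labelling and capillary electrophoresis, then fitted bidirectionally against DMSO.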

Assay [5] in a line: ATG_M_06_CIS: Attagene CIS-FACTORIAL HepG2 Assay for M06 Transcription Factor (Internal Marker) (AID 2282950). The following applies: HepG2 Attagene CIS-FACTORIAL M06 internal marker reporter; actives raise or lower the signal. An outline of the steps: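 Cells (HepG2, transiently carrying cis-driven reporter units) receive chemical for 24 h before RNA isolation. Reporter cDNA is PCR-amplified, FAM-labelled by primer extension, HpaI-digested and sized on a capillary analyser.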

In assay [6] the target is Hypoxia-inducible factor 1-alpha (Homo sapiens) (UniProt Q16665). Kind of assay: ATG_HIF1a_CIS: Attagene CIS-FACTORIAL HepG2 Assay for human Hypoxia Inducible Factor 1 (HIF1A) (AID 2282951). The conditions noted are these: HepG2 Attagene cis-factorial HIF1a reporter transcription; actives raise or lower the signal. Put shortly:
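Cis-element reporter constructs were transiently transfected into HepG2 cells, which were treated for 24 h; reporter RNA was reverse-transcribed, amplified, labelled and resolved by capillary electrophoresis.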

The target of assay [7] is Hepatocyte nuclear factor 6 (Homo sapiens) (UniProt Q9UBC0). The assay is described as follows: ATG_HNF6_CIS: Attagene CIS-FACTORIAL HepG2 Assay for human Hepatocyte Nuclear Factor 6 (HNF6) (AID 2282952). The conditions noted are these: HepG2 Attagene cis-factorial HNF6 reporter transcription; actives raise or lower the signal. Put shortly: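 HepG2, transient MRTU transfection (cis promoters); 24 h chemical exposure; total RNA → oligo(dT) RT → PCR → 6-FAM labelling → HpaI cut → CE; bidirectional fit vs DMSO.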
Chain of Hepatocyte nuclear factor 6 (Homo sapiens) (Q9UBC0 whole entry, looked up): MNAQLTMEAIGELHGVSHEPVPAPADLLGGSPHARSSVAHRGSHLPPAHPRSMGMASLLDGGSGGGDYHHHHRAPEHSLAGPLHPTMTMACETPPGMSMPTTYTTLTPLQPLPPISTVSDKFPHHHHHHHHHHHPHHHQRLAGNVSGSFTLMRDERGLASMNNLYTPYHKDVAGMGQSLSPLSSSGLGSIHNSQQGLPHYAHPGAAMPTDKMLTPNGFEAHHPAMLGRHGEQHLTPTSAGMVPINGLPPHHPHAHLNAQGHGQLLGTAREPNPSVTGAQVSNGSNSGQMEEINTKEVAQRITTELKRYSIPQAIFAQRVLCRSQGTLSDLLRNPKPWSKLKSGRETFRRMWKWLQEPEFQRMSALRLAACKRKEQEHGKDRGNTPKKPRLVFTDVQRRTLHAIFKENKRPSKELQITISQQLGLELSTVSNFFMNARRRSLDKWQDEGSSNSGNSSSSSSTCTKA

Assay [8] deals with Heat shock factor protein 1 (Homo sapiens) (UniProt Q00613). The assay is described as follows: ATG_HSE_CIS: Attagene CIS-FACTORIAL HepG2 Assay for human Heat Shock Transcription Factor 1 (HSE) (AID 2282953). The following applies: HepG2 HSE cis-reporter, Attagene RNA transcription; actives raise or lower the signal. An outline of the steps:
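Liver-derived HepG2 cells carry transiently introduced multiple reporter units governed by cis promoters. Reporter RNA measured 24 h post-dose through reverse transcription, PCR amplification, fluorescent labelling and capillary electrophoresis, normalised to DMSO.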

Assay [9] can be described thus: ATG_MRE_CIS: Attagene CIS-FACTORIAL HepG2 Assay for human Metal Responsive Element (MRE) (AID 2282954). The following applies: HepG2 MRE cis-reporter transcription, Attagene multiplex; actives raise or lower the signal. Put shortly: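 HepG2 cells transiently transfected with multiple cis-element reporter units measure endogenous MTF1-driven transcription. After 24 h compound exposure, reporter mRNA is quantified by RT-PCR with 6-FAM labelling, HpaI digestion and capillary electrophoresis; bidirectional fits versus DMSO.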

The target of assay [10] is Paired box protein Pax-6 (Homo sapiens) (UniProt P26367). Kind of assay: ATG_Pax6_CIS: Attagene CIS-FACTORIAL HepG2 Assay for human Paired Box 6 (PAX6) (AID 2282956). The conditions noted are these: HepG2 CIS-FACTORIAL PAX6 reporter transcription, RNA readout; actives raise or lower the signal. Put shortly:
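Multiplexed cis-reporter HepG2 system; 24 h treatment; reporter mRNA read by RT-PCR/CE fluorescence; bidirectional fit vs DMSO.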

Assay [11] in a line: ATG_PXRE_CIS: Attagene CIS-FACTORIAL HepG2 Assay for human Pregnane X Receptor Element (PXRE) (AID 2282957). The conditions noted are these: HepG2 Attagene CIS-FACTORIAL PXRE reporter, mRNA; actives raise or lower the signal. Put shortly:
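Transfect HepG2 with MRTUs (cis promoter elements); dose chemical, incubate 24 h; isolate RNA, RT with oligo(dT), PCR, 6-FAM label, HpaI cut, CE. Gain/loss fit vs DMSO.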

Assay [12] in a line: ATG_PPRE_CIS: Attagene CIS-FACTORIAL HepG2 Assay for human Peroxisome Proliferator-activated Response Element (PPRE) (AID 2282958). The following applies: HepG2 PPRE cis-element reporter, Attagene transcription factor profiling; actives raise or lower the signal. Put shortly: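 DMSO served as negative control and baseline for bidirectional curve fitting. Signal came from PPRE-regulated reporter mRNA in HepG2 cells, measured 24 h post-dosing by RT-PCR, 6-FAM primer extension and capillary electrophoresis.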

Assay [13] can be described thus: ATG_RORE_CIS: Attagene CIS-FACTORIAL HepG2 Assay for human RAR-related Orphan Receptor Element (RORE) (AID 2282959). The conditions noted are these: HepG2 Attagene cis-factorial RORE reporter, mRNA; actives raise or lower the signal. Put shortly:
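Transfect HepG2 with MRTUs; treat 24 h; extract RNA; RT with oligo(dT); PCR with reporter-specific primers; 6-FAM primer extension; HpaI digest 2 h at 37 C; capillary electrophoresis. Fit vs DMSO, bidirectional.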

Assay [14] in a line: ATG_Sox_CIS: Attagene CIS-FACTORIAL HepG2 Assay for human SRY-box transcription factor (SOX) (AID 2282960). The conditions noted are these: HepG2 Attagene cis-factorial SOX reporter, mRNA; actives raise or lower the signal. Put shortly:
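Fluorescence-labelled cDNA fragments from reporter transcripts, sized by CE, give the signal. Cells: HepG2, transiently transfected with cis-regulated reporter units. Exposure 24 h; DMSO negative control; bidirectional curve fitting.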

In assay [15] the target is Transcription factor Sp1 (Homo sapiens) (UniProt P08047). Kind of assay: ATG_Sp1_CIS: Attagene CIS-FACTORIAL HepG2 Assay for human Specificity Protein 1 (Sp1) (AID 2282961). The following applies: HepG2 Sp1 cis-reporter transcription, actives raise or lower the signal. An outline of the steps: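 Chemicals are dosed onto HepG2 cells transfected with multiple cis-promoter reporter constructs, and after 24 h reporter RNA is reverse-transcribed, PCR-amplified and resolved by capillary electrophoresis for fluorescence quantitation; activity is scored up or down against DMSO.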
Chain of Transcription factor Sp1 (Homo sapiens) (P08047 whole entry, looked up): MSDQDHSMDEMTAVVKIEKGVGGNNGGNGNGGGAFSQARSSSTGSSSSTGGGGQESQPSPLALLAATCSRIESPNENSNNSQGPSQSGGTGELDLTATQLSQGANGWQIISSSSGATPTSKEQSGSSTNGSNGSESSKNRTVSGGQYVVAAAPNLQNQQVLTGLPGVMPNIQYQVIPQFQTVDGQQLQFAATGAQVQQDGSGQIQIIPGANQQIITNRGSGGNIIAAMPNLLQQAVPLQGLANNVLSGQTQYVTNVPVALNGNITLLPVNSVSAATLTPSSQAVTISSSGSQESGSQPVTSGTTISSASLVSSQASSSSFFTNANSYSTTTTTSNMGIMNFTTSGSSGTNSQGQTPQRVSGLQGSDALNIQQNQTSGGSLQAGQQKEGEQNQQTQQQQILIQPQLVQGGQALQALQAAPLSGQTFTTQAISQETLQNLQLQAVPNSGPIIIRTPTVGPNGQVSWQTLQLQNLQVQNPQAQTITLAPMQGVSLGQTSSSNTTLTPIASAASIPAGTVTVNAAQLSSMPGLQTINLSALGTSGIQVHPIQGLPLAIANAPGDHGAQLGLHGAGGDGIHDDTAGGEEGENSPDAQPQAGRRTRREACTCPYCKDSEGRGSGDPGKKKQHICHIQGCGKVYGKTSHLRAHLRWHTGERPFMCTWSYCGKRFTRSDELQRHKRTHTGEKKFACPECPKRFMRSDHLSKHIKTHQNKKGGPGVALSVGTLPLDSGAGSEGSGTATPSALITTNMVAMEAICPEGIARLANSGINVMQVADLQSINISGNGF

Assay [16] in a line: ATG_SREBP_CIS: Attagene CIS-FACTORIAL HepG2 Assay for human Sterol Regulatory Element Binding (SREBP) (AID 2282962). The following applies: HepG2 Attagene cis-factorial SREBP reporter, mRNA; actives raise or lower the signal. An outline of the steps: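 mRNA induction of transfected cis-promoter reporters in HepG2 cells, 24 h post-dose. Detection: RT-PCR with 6-FAM-labelled products, HpaI digest, capillary electrophoresis. DMSO served as negative control and baseline.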

The target in assay [17] is Signal transducer and activator of transcription 3 (Homo sapiens) (UniProt P40763). Kind of assay: ATG_STAT3_CIS: Attagene CIS-FACTORIAL HepG2 Assay for human Signal Transducer and Activator of Transcription 3 (STAT3) (AID 2282963). The following applies: HepG2, Attagene cis-factorial STAT3 reporter transcription; actives raise or lower the signal. An outline of the steps:
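HepG2 cells transiently transfected with cis-element-driven multiple reporter transcription units; after 24 h chemical exposure, reporter mRNA measured by RT-PCR, 6-FAM primer-extension labelling, HpaI digestion and capillary electrophoresis. Bidirectional fitting versus DMSO baseline.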

Assay [18] is described as follows: ATG_TA_CIS: Attagene CIS-FACTORIAL HepG2 Assay for human TA Basal Promoter (AID 2282964). The following applies: HepG2 Attagene CIS-factorial TA basal promoter reporter; actives raise or lower the signal. An outline of the steps:
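Background internal-marker endpoint from a 52-component HepG2 cis-reporter panel. Cells treated 24 h; reporter transcripts quantified via RT-PCR and CE fluorescence against DMSO baseline.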

Assay [19] in a line: ATG_PBREM_CIS: Attagene CIS-FACTORIAL HepG2 Assay for human Phenobarbital-responsive Enhancer Module (PBREM) (AID 2282955). The following applies: HepG2 PBREM cis-reporter, Attagene multiplexed transcription; actives raise or lower the signal. Put shortly: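 Multiplexed cis-reporter readout in human hepatoma HepG2 cells; PBREM-regulated transcript quantified after 24 h exposure by fluorescent RT-PCR fragment analysis. Signal changes up or down fitted relative to DMSO.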

The structures appear in SMILES notation. Calls of active or inactive are those of the source. Rule for the calls: active = hit-call score of the fitted dose curve at least 0.9, where 1 is the maximum; inactive = score below 0.9.

One may read the AC50 as the concentration giving half of the maximal activity seen.

Chain of Hypoxia-inducible factor 1-alpha (Homo sapiens) (Q16665 whole entry, looked up): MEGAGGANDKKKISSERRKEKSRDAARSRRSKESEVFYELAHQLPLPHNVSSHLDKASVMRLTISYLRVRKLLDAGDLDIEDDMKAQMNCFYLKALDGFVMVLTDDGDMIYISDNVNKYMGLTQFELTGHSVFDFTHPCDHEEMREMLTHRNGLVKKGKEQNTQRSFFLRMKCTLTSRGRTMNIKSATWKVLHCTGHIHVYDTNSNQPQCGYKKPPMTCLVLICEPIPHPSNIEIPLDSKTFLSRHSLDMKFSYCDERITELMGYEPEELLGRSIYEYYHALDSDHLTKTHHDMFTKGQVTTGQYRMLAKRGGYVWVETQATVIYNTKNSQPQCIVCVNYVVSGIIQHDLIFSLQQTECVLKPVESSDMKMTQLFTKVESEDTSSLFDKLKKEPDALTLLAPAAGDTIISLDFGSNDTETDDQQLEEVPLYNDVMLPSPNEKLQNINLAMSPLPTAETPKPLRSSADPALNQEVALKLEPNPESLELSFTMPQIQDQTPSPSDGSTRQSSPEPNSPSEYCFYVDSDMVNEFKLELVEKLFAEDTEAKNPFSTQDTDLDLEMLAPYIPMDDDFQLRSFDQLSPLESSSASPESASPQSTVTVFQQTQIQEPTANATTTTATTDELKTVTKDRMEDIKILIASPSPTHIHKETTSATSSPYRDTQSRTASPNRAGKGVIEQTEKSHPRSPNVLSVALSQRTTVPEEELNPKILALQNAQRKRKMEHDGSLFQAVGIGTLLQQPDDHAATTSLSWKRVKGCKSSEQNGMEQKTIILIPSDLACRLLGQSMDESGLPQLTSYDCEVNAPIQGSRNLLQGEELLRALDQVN
Chain of Heat shock factor protein 1 (Homo sapiens) (Q00613 whole entry, looked up): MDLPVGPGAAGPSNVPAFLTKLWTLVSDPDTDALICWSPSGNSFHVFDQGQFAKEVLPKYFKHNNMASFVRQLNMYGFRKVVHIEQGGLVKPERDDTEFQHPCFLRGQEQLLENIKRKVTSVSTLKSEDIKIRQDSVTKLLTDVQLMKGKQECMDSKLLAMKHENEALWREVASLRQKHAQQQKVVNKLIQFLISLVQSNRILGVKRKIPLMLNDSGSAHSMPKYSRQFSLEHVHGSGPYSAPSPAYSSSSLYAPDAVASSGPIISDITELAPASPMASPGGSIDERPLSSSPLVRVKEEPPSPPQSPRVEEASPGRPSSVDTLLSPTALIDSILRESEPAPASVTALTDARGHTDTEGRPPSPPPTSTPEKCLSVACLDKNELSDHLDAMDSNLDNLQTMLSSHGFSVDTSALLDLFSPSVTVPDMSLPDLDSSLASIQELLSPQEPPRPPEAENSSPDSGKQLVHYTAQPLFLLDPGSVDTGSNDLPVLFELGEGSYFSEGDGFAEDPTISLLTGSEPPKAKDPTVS
Chain of Paired box protein Pax-6 (Homo sapiens) (P26367 whole entry, looked up): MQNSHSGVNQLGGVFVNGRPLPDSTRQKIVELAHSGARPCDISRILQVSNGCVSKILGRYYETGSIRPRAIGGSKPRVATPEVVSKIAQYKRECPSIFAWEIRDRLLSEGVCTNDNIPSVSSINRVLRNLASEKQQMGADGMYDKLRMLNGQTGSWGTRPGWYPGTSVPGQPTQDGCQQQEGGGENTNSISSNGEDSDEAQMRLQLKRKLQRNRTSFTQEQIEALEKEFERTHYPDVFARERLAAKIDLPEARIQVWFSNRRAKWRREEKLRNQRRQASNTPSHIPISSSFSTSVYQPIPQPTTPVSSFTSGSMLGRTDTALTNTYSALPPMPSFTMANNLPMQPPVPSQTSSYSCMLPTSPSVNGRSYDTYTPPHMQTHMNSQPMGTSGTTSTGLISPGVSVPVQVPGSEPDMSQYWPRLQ
Chain of Signal transducer and activator of transcription 3 (Homo sapiens) (P40763 whole entry, looked up): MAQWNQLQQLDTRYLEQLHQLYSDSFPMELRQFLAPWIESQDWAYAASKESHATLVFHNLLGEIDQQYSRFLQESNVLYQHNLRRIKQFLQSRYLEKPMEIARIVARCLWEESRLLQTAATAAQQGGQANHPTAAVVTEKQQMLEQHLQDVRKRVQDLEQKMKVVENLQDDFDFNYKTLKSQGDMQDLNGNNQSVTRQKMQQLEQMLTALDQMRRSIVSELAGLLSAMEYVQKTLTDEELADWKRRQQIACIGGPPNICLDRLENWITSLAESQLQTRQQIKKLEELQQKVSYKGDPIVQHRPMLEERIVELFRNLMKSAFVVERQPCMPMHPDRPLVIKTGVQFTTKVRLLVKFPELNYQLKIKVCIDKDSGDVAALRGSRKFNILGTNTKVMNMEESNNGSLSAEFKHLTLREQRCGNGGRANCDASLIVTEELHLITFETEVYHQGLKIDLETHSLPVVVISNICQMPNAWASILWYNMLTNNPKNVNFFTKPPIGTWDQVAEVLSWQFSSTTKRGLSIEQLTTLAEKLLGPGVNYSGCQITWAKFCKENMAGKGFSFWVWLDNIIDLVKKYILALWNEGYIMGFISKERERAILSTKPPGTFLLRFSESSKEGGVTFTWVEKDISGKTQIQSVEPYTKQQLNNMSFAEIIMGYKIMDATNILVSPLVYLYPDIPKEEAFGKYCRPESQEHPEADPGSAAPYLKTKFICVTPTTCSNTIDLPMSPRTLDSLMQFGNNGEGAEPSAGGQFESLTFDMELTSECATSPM

On to `Cc1cc(C)c(O)c(C(C)(C)C)c1`, for which the molecule was classed as inactive in assay [1], in assay [2], in [3], in assay [4], in assay [5] and in assay [6]. Besides, the molecule was called inactive in assay [7], in assay [8], in assay [9], in assay [10], in assay [12] and in assay [13]. Further, the call in assay [14], in assay [15], in assay [16], in assay [17] and in [18] was inactive. In addition, in assay [11], the AC50 was 27.1 µM (active).
Turning to `COc1ccccc1C=O`, the molecule was classed as inactive in [1], in assay [2], in [3], in assay [4], in [5] and in [7]. Also, the molecule was classed as inactive in assay [8], in [9], in [10], in [11], in assay [12] and in assay [13]. Further, the molecule was classed as inactive in assay [14], in assay [15], in assay [16] and in [17]. In [6], the concentration at half-maximal activity (AC50) was 27.7 µM (active).
With `CN(C)C(C)(C)CO`, the molecule was classed as inactive in [1], in [2], in [3], in [4], in [5] and in [6]. Besides, the outcome in assay [7], in [8], in assay [9], in [19], in assay [10] and in assay [11] was inactive. For the same molecule, the result in [12], in [13], in [14], in [15], in assay [16] and in [17] was inactive. Besides, the call in assay [18] was inactive.
Regarding `Cc1ccc(S(=O)(=O)C(I)I)cc1`, the AC50 in [1] is 6.16 µM (active); in assay [2], 42.7 µM (active); in [3], 4.8 µM (active); in assay [7] it was 33.4 µM (active); in [8], 10.4 µM (active); in assay [9] it was 8.81 µM (active). The AC50 is 14.9 µM (active) in assay [10]; 8.89 µM (active) in assay [11]; 62.5 µM (active) in [12]; 9.07 µM (active) in assay [15]; 4.34 µM (active) in assay [16]. The call in [4], in assay [5], in assay [19], in assay [13], in assay [14] and in assay [18] was inactive.
With `NC(=O)C(F)(F)C(F)(F)C(F)(F)C(F)(F)C(F)(F)C(F)(F)C(F)(F)F`, the molecule was called inactive in [1], in [2], in assay [3], in [4], in [5] and in [6]. Further, the molecule was classed as inactive in assay [7], in assay [8], in assay [9], in [19], in [10] and in assay [11]. The molecule was classed as inactive in [12], in assay [13], in [14], in assay [15], in assay [16] and in assay [18].
Turning to `NCC(F)(F)C(F)(F)C(F)(F)C(F)(F)C(F)(F)C(F)(F)C(F)(F)C(F)(F)F`, the outcome in assay [1], in assay [2], in assay [3], in [4], in assay [5] and in assay [6] was inactive. Moreover, the molecule was classed as inactive in assay [7], in assay [8], in assay [9], in assay [19], in [10] and in [11]. For the same molecule, the molecule was called inactive in [12], in [13], in [14], in assay [15], in assay [16] and in [18].
Regarding `CCCCCC/C=C/CCCCCCCC(=O)O`, the molecule was classed as inactive in [1], in assay [2], in assay [3], in assay [4], in assay [5] and in assay [6]. Moreover, the result in assay [7], in assay [8], in assay [9], in [10], in assay [11] and in assay [12] was inactive. Further, the molecule was classed as inactive in [13], in assay [14], in [15], in assay [16] and in [18].

The values above are taken from PubChem BioAssay (EPA / NIEHS).
